Reference: PubChem BioAssay (NCI)
Where “and” joins values, the source holds several entries; their conditions need not be identical. Equal entries are not always repeated. This is part of a sample that, as a whole, favours compounds with a hit. Of some 83,000 tested, about 20% had one in any assay.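 The endpoint reported here, percent growth, reads 100 for growth as untreated, 0 for no net growth and -100 for all cells dead.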 A number with no mark means an inactive call. Calls of active or inactive are those of the source.

Each molecule was assayed on HS 578T breast (assay: NCI-60 one-dose screen, 48 h (100 = growth as untreated, 0 = no growth, -100 = all killed)). Details: 10 µM.
Description: Growth inhibition of the HS 578T human tumor cell line is measured as a screen for anti-cancer activity. Cells are grown in 96 well plates and exposed to the test compound for 48 hours. Compounds are tested at a single concentration, which is 10^-5 M for most compounds. The reported endpoint is percent growth (GI% or GIPRCNT), where numbers from 0 - 100% represent growth inhibition, and numbers from -100% - 0 represent cell death. For example, a value of 40 represents 60% growth inhibition. A value of 0 means no net growth occurred over the course of the experiment. A value of -40 indicates 40% of cells at the beginning of the experiment died by the end of the experiment. A value of -100 means all cells are dead at the end of the experiment.
NCI-60 Human Tumor Cell Lines Screen was performed using the standard one-dose NCI protocol, which is described in more detail at https://dtp.cancer.gov/discovery_development/nci-60/default.htm.
Compounds with GIPRCNT values below 10 were considered active. Activity score was based on GIPRCNT using the following formula: […]
Score is 0 for GIPRCNT values of 100 or above, 50 for GIPRCNT values of 0, and 100 for GIPRCNT values of -100.
COc1ccc(-c2cscc2N)cc1 showed a growth of 106%.
In the case of CN(C)C(=O)c1ccc(SC(=S)NCc2ccccc2)cc1, the growth is reported as 116%.

Same assay, conditions: 10 µM unless noted
COc1cc(/C=C/C(C)=O)ccc1O gave a growth of 113%.
In the case of COC(=O)c1nc(=S)[nH]c(C(=O)OC)c1C(=O)c1ccccn1, the growth is reported as 70.1%.
CCOC(=O)c1c(C)[nH]c(CO)c1C was tested, and the growth was 109%.
For O=C(CC1(O)C(=O)Nc2c(Cl)ccc(Cl)c21)c1ccc(Cl)cc1Cl (stereo unspecified), the growth was 94%.
In the case of NC(=S)N/N=C/c1ccc(Cl)s1, the growth is reported as 103%.
Molecule O=C(/C=C\c1cc(Br)ccc1O)/C=C/c1cc(Br)ccc1O has a growth of 37.8%.
With N#CSCc1ccc(CSC#N)c(Cl)c1 the growth was 94.1%.
Cc1ccnc(NC(c2ccccc2)c2ccc3cccnc3c2O)c1 (stereo unspecified) showed a growth of 66.9%.
N#CC1C(=O)SC2c3ccccc3C(=O)c3ccccc3C12 (stereo unspecified) was tested, and the growth was 96.2%.
CN(C)c1ccc(N=Nc2cccc3ccccc23)cc1 was tested, and the growth was 95%.
CCC(c1cccc(O)c1)C(CC)c1cccc(O)c1 (stereo unspecified) was tested, and the growth was 54.2%.
CCN1/C(=C\c2cc[n+](CC)c3ccccc23)C=Cc2ccccc21 showed a growth of 37.4%.
Cc1ccc2c(ccc3c[n+]4c5ccccc5ccc4n32)c1 was tested, and the growth was 14.4%.
In the case of CC1(C)CC([P+](c2ccccc2)(c2ccccc2)c2ccccc2)=NN1, the growth is reported as 72.1%.
Molecule COc1ccccc1/C=C\C(=O)c1ccccc1 has a growth of 86%.
In the case of COC(=O)Nc1nc2ccc(C(=O)c3ccccc3)cc2[nH]1, the growth is reported as 35.5% and 15.8% and 21.6%.
With O=C(Oc1cccc2cccnc12)c1ccccc1 the growth was 74.9% and 123%.
In the case of Nc1nc(N)c2c(ccc3c2ccn3Cc2cccc([N+](=O)[O-])c2)n1, the growth is reported as -58.2% (active).
With Cn1c2ccccc2c2nnc(N/N=C/c3ccccn3)nc21 the growth was 53.7%.
Cc1ccc(NS(=O)(=O)c2ccc(C)cc2)cc1 was tested, and the growth was 98.9% and 111%.
CCC(=O)Sc1ccccc1C(=O)Nc1ccc(Cl)cc1 gave a growth of 54.5%.
With Cn1c2c(c3ccccc31)CCN1C[C@@H]3CCCC[C@H]3C[C@@H]21 the growth was -16.9% (active).
In the case of O=C1N[C@H]2[C@H](CS[C@H]2CCCCC(=O)N(CCP(c2ccccc2)c2ccccc2)CCP(c2ccccc2)c2ccccc2)N1, the growth is reported as 84.4%.
For C1=C(c2ccccc2)C(c2ccc(OCCN3CCCCC3)cc2)Oc2ccccc21 (stereo unspecified), the growth was 75.6%.
CC1OC(OC2C(OC3CCC4(C)C(CCC5(C)C4CC=C4C6CC(C)(C)CCC6(CO)C(O)CC45C)C3(C)C)OC(C(=O)O)C(OC3OC(COC4OC(CO)C(O)C(O)C4O)C(O)C(O)C3O)C2O)C(O)C(O)C1O (stereo unspecified) was tested, and the growth was -35.2% (active).
In the case of CN(C)c1ccc(C(=C2C=CC(=[N+](C)C)C=C2)c2ccc(N(C)C)cc2)cc1 (tested in a mixture with another compound), the growth is reported as -1.97% (active).
With Oc1c(Br)c(Br)c(O)c(Br)c1Br the growth was 144%.
In the case of S=C(N/N=C/c1ccccn1)Nc1ccccn1, the growth is reported as 97.4%.
Work on O=C1C=CC(=O)N1C1c2ccccc2-c2ccccc21 yielded a growth of 102%.
O=C(/C=C\c1ccccc1)N1c2ccccc2CC1c1c[nH]c2ccccc12 (stereo unspecified) showed a growth of 75.3%.
For CCN(CC)CC(C)(C)C(=O)/C=C/c1ccc(Cl)c(Cl)c1, the growth was 10.2%.
In the case of Nc1ncnc2c1ncn2C1OC(CO)C(O)C1O (stereo unspecified), the growth is reported as 125% and 77.9%.
C[N+](C)=c1ccc2nc3c(cc(NCCCNc4cc5oc6cc(=[N+](C)C)ccc-6nc5c5ccccc45)c4ccccc43)oc-2c1 was tested, and the growth was 87.4%.
Work on N#Cc1ccc([N+](=O)[O-])o1 yielded a growth of 100%.
With NC1=CC(=O)c2ccccc2C1=O the growth was 71.6%.
O=C1NC(=O)/C(=C/C=C/c2ccccc2)S1 showed a growth of 93.3%.
Molecule Nc1nc(N)c2nc(CNc3ccc(C(=O)NC(CCC(=O)O)C(=O)O)cc3)cnc2n1 (stereo unspecified) has a growth of 90.5%.

Same assay, conditions: 100 µM
With COc1ccc(-c2cscc2N)cc1 the growth was 88.2%.
CN(C)C(=O)c1ccc(SC(=S)NCc2ccccc2)cc1 gave a growth of 45.7%.
